Screening data from PubChem.
Shown are actives, neighbours in structure and some others; about 1.2% of the full set was active somewhere.
GSH bead fluor – compound fluorescence on glutathione beads, profiling panel, artefact control, biophysical, 488/530 nm, flow cytometry | GSH beads flow cytometry, compound fluorescence 488/530 nm; stronger effect = higher value | fluorescence (KMESF) at 10 µM | 0.25% of 190,000 active | AID 1776, 2009; in the data active = fluorescence above about 89;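 also: glutathione beads carrying GST-tagged Bcl family fusion proteins plus one bare bead set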
RGS7-Gao reg – RGS7-Galphao binding modulators, primary screen, biochemical, multiplexed bead flow cytometry | Guanine nucleotide-binding protein G(o) subunit alpha (Homo sapiens), P09471 | 0.35% of 220,000 active | actives lie on both sides | binding response (% of control), % at 10 µM; in the data active = binding response below about 49% or above about 150%;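 also: fluorescent Galphao held in activated GDP-AlF4 state binding bead-coupled RGS7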
Avidin bead fluor – green autofluorescence of compounds with avidin beads – biophysical, 488/530 nm, flow cytometry, artefact control, profiling panel; compound fluorescence 488/530 nm; stronger effect = higher value; fluorescence (KMESF) at 10 µM; 0.38% of 220,000 active; in the data active = fluorescence above about 47
RGS4-Gao reg – modulators of RGS4 binding to Galphao, primary screen, biochemical, multiplexed bead flow cytometry; Guanine nucleotide-binding protein G(o) subunit alpha (Homo sapiens), P09471; actives lie on both sides; binding response (% of control), % at 10 µM; 0.33% of 220,000 active; in the data active = binding response below about 49% or above about 150%; inactive = in between;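 also: fluorescent Galphao activated with aluminum fluoride binding bead-coupled RGS4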
RGS8-Gao reg – RGS8-Galphao binding modulators, primary screen, biochemical, multiplexed bead flow cytometry | Guanine nucleotide-binding protein G(o) subunit alpha (Homo sapiens), P09471 | actives lie on both sides | response (percent of control binding), % at 10 µM | 0.34% of 220,000 active | AID 1423, 2008; in the data active = response below about 60% or above about 140%; inactive = in between;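 also: Galphao activated as the GDP aluminium fluoride complex binding bead-coupled RGS8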
RGS16-Gao – modulators of RGS16 binding to Galphao, primary screen, biochemical, human proteins, multiplexed bead flow cytometry | AID 1441, 2008 | 0.38% of 220,000 active | bead-based flow cytometry RGS16-Galphao binding, fluorescence; actives lie on both sides | binding response (% of control), % at 10 µM;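 also: Galphao activated by GDP with aluminum fluoride before binding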
Target sequence (O15492 whole entry, looked up): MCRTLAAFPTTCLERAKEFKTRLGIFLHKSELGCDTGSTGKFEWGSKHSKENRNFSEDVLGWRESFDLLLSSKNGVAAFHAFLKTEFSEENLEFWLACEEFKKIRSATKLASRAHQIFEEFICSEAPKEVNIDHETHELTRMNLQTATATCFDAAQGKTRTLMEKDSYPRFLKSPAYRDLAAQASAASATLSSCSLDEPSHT
Target sequence (P09471 whole entry, looked up): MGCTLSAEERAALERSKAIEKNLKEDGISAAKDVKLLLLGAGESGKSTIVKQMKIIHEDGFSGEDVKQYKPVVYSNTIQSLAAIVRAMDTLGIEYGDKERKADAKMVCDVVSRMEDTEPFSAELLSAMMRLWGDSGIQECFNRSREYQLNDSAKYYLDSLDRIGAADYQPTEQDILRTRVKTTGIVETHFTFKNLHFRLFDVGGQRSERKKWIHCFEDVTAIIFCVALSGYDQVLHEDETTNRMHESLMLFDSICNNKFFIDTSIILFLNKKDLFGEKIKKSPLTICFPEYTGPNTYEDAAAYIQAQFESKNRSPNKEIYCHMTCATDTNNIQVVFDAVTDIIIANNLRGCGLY
RGS4-Gao HTS – modulators of RGS–Galpha-o binding, primary screen, biochemical, multiplexed beads, flow cytometry, RGS4/7/8/16/19. multiplexed bead flow cytometry. shares compounds with RGS16-Gao. 99% of 1,600 active. RGS4–Galpha-o binding response, % at 10 µM;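 also: fluorescently labeled Galpha-o bound to GDP with aluminium fluoride binding biotinylated RGS beads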
Biotin-avidin – disruption of biotin probe capture by avidin, counter-screen for RGS protein interaction modulators, biochemical, flow cytometry, bead-based; 1,700 tested, under 10 active; inhibition, % at 10 µM; streptavidin beads, fluorescein-biotin binding; shares compounds with RGS16-Gao; AID 1783, 2009;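 active = inhibition above 50%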;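 also: median green fluorescence of gated singlet beads compared with DMSO control wells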
RGS8-Gao single – RGS8-Galphao binding modulators, confirmation, biochemical, multiplexed bead flow cytometry, single concentration; shares compounds with RGS16-Gao; bead-based flow cytometry RGS8-Galphao binding, fluorescence; actives lie on both sides; binding response (% of control), % at 10 µM; 3% of 1,700 active; in the data active = binding response below about 72% or above about 130%; inactive = in between;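 also: Galphao activated as GDP AlF4 complex before binding bead RGS8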
RGS7-Gao single – RGS7-Galphao binding modulators, confirmation, biochemical, multiplexed bead flow cytometry, single concentration | bead-based flow cytometry RGS7-Galphao binding; actives lie on both sides | shares compounds with RGS16-Gao | 7.8% of 1,700 active | response (percent of control binding), % at 10 µM | AID 1837, 2009; in the data active = response below about 75% or above about 130%; inactive = in between;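 also: fluorescent Galphao activated with GDP and aluminum fluoride binding bead-coupled RGS7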
RGS16-Gao conf – modulators of RGS16-Galphao protein binding, confirmation, biochemical, single concentration, multiplexed bead flow cytometry; shares compounds with RGS16-Gao; bead-based flow cytometry; actives lie on both sides; response (% of control binding), % at 10 µM; 4% of 1,700 active; AID 1838, 2009; in the data active = response below about 74% or above about 130%; inactive = in between;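 also: Galphao activated as the GDP aluminium fluoride complex binding bead-coupled RGS16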
RGS4-Gao confirm – modulators of RGS4-Galphao protein binding, confirmation, biochemical, single concentration, multiplexed bead flow cytometry; shares compounds with RGS16-Gao; actives lie on both sides; binding response (% of control), % at 10 µM; 4% of 1,700 active; AID 1840, 2009; in the data active = binding response below about 74% or above about 130%; inactive = in between
RGS19-Gao conf – regulators of RGS19-Galphao binding, confirmation, biochemical, single point, multiplexed bead flow cytometry; shares compounds with RGS16-Gao; bead-based flow cytometry RGS19-Galphao binding; actives lie on both sides; response (percent of control binding), % at 10 µM; 5% of 1,700 active; in the data active = response below about 50% or above about 160%; inactive = in between
Hits are given with their value; [ ] = another dose, or the depositor's remark. Unless noted, no rule for the calls is given here.

How did O=C(CS(=O)(=O)c1ccccc1)Nc1ccc(Br)cn1 do in these assays?
GSH bead fluor: inactive; RGS7-Gao reg: inactive; Avidin bead fluor: inactive; RGS4-Gao reg: inactive; RGS8-Gao reg: inactive; RGS16-Gao: inactive

Results for COc1ccc(/C=C/C(=O)OCC(=O)Nc2ccc(N3CCOCC3)cc2)cc1OC ?
RGS7-Gao reg: inconclusive; Avidin bead fluor: inactive; RGS4-Gao reg: inactive; RGS8-Gao reg: inactive; RGS16-Gao: inactive

What do the screens show for `CC(C)CC(=O)Nc1cccc(C(C)O)c1` (configuration not stated)?
GSH bead fluor: inactive; RGS7-Gao reg: 203[activator]; Avidin bead fluor: 173; RGS4-Gao reg: inactive; RGS8-Gao reg: inactive; RGS16-Gao: inactive; RGS4-Gao HTS: 115; Biotin-avidin: inactive; RGS8-Gao single: inactive; RGS7-Gao single: inactive; RGS16-Gao conf: inactive; RGS4-Gao confirm: inactive; RGS19-Gao conf: inactive

Results for CSc1ccccc1NC(=O)c1cc2ncc(Br)cn2n1 ?
GSH bead fluor: inactive; RGS7-Gao reg: inactive; Avidin bead fluor: inactive; RGS4-Gao reg: inactive; RGS8-Gao reg: inactive; RGS16-Gao: inactive

What do the screens show for `O=C(CSc1nc2ccccc2[nH]1)Nc1ccc(F)c(F)c1`?
GSH bead fluor: inactive; Biotin-avidin: inactive; RGS8-Gao single: inactive; RGS7-Gao single: inactive; RGS16-Gao conf: inactive; RGS4-Gao confirm: inactive; RGS19-Gao conf: inactive

What do the screens show for `COc1ccccc1/C=C/C=C1\Oc2c(ccc(O)c2CN2CCN(CCO)CC2)C1=O`?
GSH bead fluor: inactive; RGS7-Gao reg: 246[activator]; Avidin bead fluor: 127; RGS4-Gao reg: 218[activator]; RGS8-Gao reg: 146[activator]; RGS16-Gao: inactive; Biotin-avidin: inactive; RGS8-Gao single: inactive; RGS7-Gao single: inactive; RGS16-Gao conf: inactive; RGS4-Gao confirm: inactive; RGS19-Gao conf: inactive
